Our source for the inhibition and inhibition of radioligand binding, muscarinic M1 values is PubChem BioAssay AID651832 (Vanderbilt Specialized Chemistry Center, 2012).

In general, inhibition refers to the relative decrease from the control value, in per cent.

The test in a line: binding inhibition across receptor and channel panel – biochemical, Eurofins PanLabs, competition binding, selectivity assay for M5 PAM project, profiling panel (AID 651832). The note with it: at 10 µM, stronger effect = higher value; for inhibition: Eurofins PanLabs radioligand binding panel.

The structures appear in SMILES notation.

`O=C1C(=O)N(CCOc2ccccc2)c2ccc(OC(F)(F)F)cc21` showed an inhibition of radioligand binding, muscarinic M1 of 22%. Besides, the inhibition (measured here: adenosine A3 binding) was determined as 57%. For the same compound, the inhibition (measured here: adrenergic alpha1A binding) was 71%. Also, the inhibition (measured here: adrenergic alpha1B binding) is 66%. Besides, for the setting “measured here: cannabinoid CB1 binding”, the inhibition turned out to be 72%. In addition, the inhibition (measured here: dopamine D1 binding) was determined as 73%. Further, for the setting “measured here: dopamine D3 binding”, the inhibition is 59%. Further, the inhibition (measured here: glucocorticoid receptor binding) came out at 88%. In addition, for the setting “measured here: hERG binding”, the inhibition turned out to be 21%. Also, the inhibition (measured here: histamine H2 binding) was determined as 95%. Moreover, under “measured here: mu opioid binding”, the inhibition amounted to 78%. In addition, under “measured here: muscarinic M2 binding”, the inhibition is -2%. Moreover, the inhibition (measured here: norepinephrine transporter binding) was determined as 77%.
